Results filed as inconclusive are left out. Activity calls are given as the source filed them. Unless noted, calls follow the shape of the dose curve; as a rule, active = well fitted curve in the direction sought with a large enough effect; inconclusive = small, poorly fitted or top-dose-only effect, or another doubt; inactive = no such curve, though single readings can be large; an effect the other way counts as inactive or inconclusive.

Experimental findings from PubChem BioAssay (NCATS) are described below.

In assay [1] the target is Retinoic acid receptor RXR-alpha (Homo sapiens) (UniProt P19793). The experiment in a line: qHTS assay for small molecule agonists of retinoid X receptor alpha signaling (AID 588544; calls by dose curve;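 also: 0% = DMSO basal wells and 100% = reference agonist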). On the technique in general: qHTS replaces the single test concentration by a dilution series.
Retinoic acid receptor RXR-alpha (Homo sapiens), sequence (P19793 whole entry, looked up): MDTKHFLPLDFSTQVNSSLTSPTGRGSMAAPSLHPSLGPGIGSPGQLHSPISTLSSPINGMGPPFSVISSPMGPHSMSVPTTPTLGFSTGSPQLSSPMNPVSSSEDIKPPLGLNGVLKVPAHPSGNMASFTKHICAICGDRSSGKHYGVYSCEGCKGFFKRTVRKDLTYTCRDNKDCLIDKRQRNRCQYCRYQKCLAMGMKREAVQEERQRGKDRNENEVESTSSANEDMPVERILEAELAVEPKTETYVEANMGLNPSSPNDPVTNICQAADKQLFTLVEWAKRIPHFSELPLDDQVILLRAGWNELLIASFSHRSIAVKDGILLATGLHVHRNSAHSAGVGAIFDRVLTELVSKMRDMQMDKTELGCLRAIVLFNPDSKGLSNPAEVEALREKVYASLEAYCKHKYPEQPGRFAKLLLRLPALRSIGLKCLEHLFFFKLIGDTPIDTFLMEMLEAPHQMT
Assay [2] is described as follows: qHTS assay for small molecule antagonists of retinoid X receptor alpha signaling (AID 588546; active = well fitted inhibition curve with a large enough effect in the signal ratio, with a control signal flat, not every such curve was filed as active; the % refers to the signal ratio;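 also: cells stimulated with 9-cis-retinoic acid as agonist; % is scaled to controls: 0 for no effect and ±100 for the full control effect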). The conditions noted are these: HEK293T RXRa-UAS-bla, beta-lactamase ratio, antagonist mode; measured here: W530 green channel, cytotoxicity proxy. The gist of the method: (§1)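 Beta-lactamase reporter inhibition, read as CCF4 fluorescence ratio (ex 405, em 460/530 nm) after 2 h at RT. HEK293T UAS-bla cells, 2500/well, were stimulated with 9-cis-RA at 500 or 100 nM final alongside test compound for 18 h at 37 C.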

Assay [3] has as its target Retinoic acid receptor RXR-alpha (Homo sapiens) (UniProt P19793). The assay is described as above. The conditions noted are these: HEK293T RXRa-UAS-bla, beta-lactamase ratio, antagonist mode. The gist of the method: as §1
Assay [4] addresses Voltage-gated inwardly rectifying potassium channel KCNH2 (Homo sapiens) (UniProt Q12809). The experiment in a line: qHTS Assay for Small Molecule Inhibitors of the Human hERG Channel Activity (AID 588834).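 Also: top concentration of the series differs between compounds; % is scaled to controls: 0 for no effect and ±100 for the full control effect; lower thallium flux fluorescence means stronger hERG block; nearly all actives have a fitted effect of over 50% in size.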 The method, boiled down: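 U2OS cells BacMam-transduced with hERG, 2000 cells/well, compound ~10 min at 37 °C before stimulation buffer. FluxOR thallium flux fluorescence read kinetically on FDSS; decrease indicates block; AC50 from Hill fits.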

A short description of assay [5]: qHTS assay for small molecule agonists of the antioxidant response element (ARE) signaling pathway (AID 651741; active = well fitted activation curve with a large enough effect in the signal ratio; the % refers to the signal ratio; also: % of control where 0% means no effect). The gist of the method:
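Seeding 2,000 ARE-bla HepG2 cells per well preceded a 5 h incubation at 37 C/5% CO2 and a 16 h compound exposure at 37 C. Beta-lactamase reporter activity was then quantified by fluorescence after 2 h with LiveBLAzer B/G FRET substrate.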

Assay [6] can be described thus: qHTS assay for small molecule activators of the nuclear factor-kappa B (NF-kB) signaling pathway (AID 651749; active = well fitted activation curve with a large enough effect in the signal ratio; the % refers to the signal ratio; also: series mostly up to about 77 µM; % of control where 0% means no effect). The conditions noted are these: NF-kB-bla ME-180 cells, beta-lactamase FRET ratio, 16 h; activation: stronger effect = higher value. The method, boiled down:
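Stably transfected ME-180 line; NF-kB response element upstream of beta-lactamase. Treatment: compound or DMSO, 16 hr. Detection: fluorescent FRET substrate.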

Assay [7] is described as follows: qHTS assay for small molecule disruptors of the mitochondrial membrane potential - 1 hr assay (AID 651754; calls by dose curve; also: % is scaled to controls: 0 for no effect and ±100 for the full control effect; nearly all actives have a fitted effect of over 35% in size). The gist of the method: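 Steps: seed HepG2 cells and let attach overnight; pin-transfer compound or vehicle; incubate 1 hr at 37C; add Mito-MPS dye for 30 min; read two-channel fluorescence for monomer and aggregate forms.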
The nature of assay [8]: qHTS assay for small molecule disruptors of the mitochondrial membrane potential - 5 hr assay (AID 651755; calls by dose curve; also: % is scaled to controls: 0 for no effect and ±100 for the full control effect; nearly all actives have a fitted effect of over 40% in size). The method, boiled down:
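HepG2, 2,000 cells/well, overnight attach; cpd or DMSO 5 hr, 37C/5% CO2; Mito-MPS 30 min 37C; fluor 490/535 + 540/590 nm.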

Assay [9] has as its target Tumor necrosis factor (Homo sapiens) (UniProt P01375). Put plainly: qHTS assay to identify small molecules that stimulate Tumor Necrosis Factor-alpha (TNF-alpha) secretion (AID 651757; active = well fitted curve in the direction sought with a large enough effect in the signal ratio; the % refers to the signal ratio; also: 0% is about no effect). The gist of the method:
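Secreted TNF-alpha from compound-treated THP-1 cells (17 hrs, 37 C) was quantified with a homogeneous time-resolved fluorescence antibody assay.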

Assay [10] is described as follows: qHTS assay to identify small molecules that stimulate interleukin-8 (IL-8) secretion (AID 651758; active = well fitted activation curve with a large enough effect in the signal ratio; the % refers to the signal ratio; also: 0% is about no effect). The gist of the method: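 Secreted IL-8 measured by TR-FRET sandwich (cryptate and XL665 antibodies) from THP-1 cells exposed to compound overnight (16 hrs, 37 C).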
Assay [11] in a line: qHTS assay for environmental chemicals that activate the Aryl hydrocarbon Receptor (AhR) signaling pathway (AID 651777). Also: % of control where 0% means no effect; nearly all actives have a fitted effect of over 15% in size. Particulars: 1A2-DRE human hepatoma cells, luciferase, 24 h; activation: stronger effect = higher value. The gist of the method:
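Induction of CYP1A2 transcription through AhR is detected by luciferase in 1A2-DRE hepatoma cells. Compounds or DMSO act for 24 hr at 37 C before a 30 min One-Glo step at room temperature.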

Assay [12] deals with Peroxisome proliferator-activated receptor alpha (Homo sapiens) (UniProt Q07869). The experiment in a line: qHTS assay for small molecule agonists of the peroxisome proliferator-activated receptor alpha (PPARalpha) signaling pathway (AID 651778). Also: % of control where 0% means no effect. Particulars: PathHunter PPARalpha complementation, chemiluminescence, 6 h; stronger effect = higher value. The method, boiled down:
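Chemiluminescence from complemented enzyme reported PPARalpha activation in cells after 6 hr of compound treatment at 37 C. The detection reagent was incubated for 60 min at room temperature, and compounds were scored as agonists.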

Assay [13] is described as follows: qHTS assay for small molecule agonists of the antioxidant response element (ARE) signaling pathway measured by Nrf2-dependant transcriptional activity (AID 720636; active = well fitted curve in the direction sought with a large enough effect in the repeat runs; an effect the other way counts as inactive or inconclusive;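 also: HepG2 cells with an ARE-driven luciferase reporter; % of control where 0% means no effect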). The gist of the method: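 We exposed ARE-luc HepG2 cells, seeded in assay medium with 1% dialyzed FBS and allowed 6 hr to adhere, to test compounds overnight (16 hr, 37 C) before measuring luciferase with ONE-Glo.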

Assay [14] can be described thus: qHTS assay for small molecule antagonists of the retinoid-related orphan receptor gamma (ROR-gamma) signaling pathway - cell viability counter screen (AID 720652; active = well fitted curve in the direction sought with a large enough effect in the repeat runs; an effect the other way counts as inactive or inconclusive;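 also: series mostly up to about 92 µM; compound exposure lasted 16 hr before ATP read; % is scaled to controls: 0 for no effect and ±100 for the full control effect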). The gist of the method: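 Cytotoxicity is quantified via intracellular ATP (CellTiter-Glo luminescence) in doxycycline-induced CHO ROR response element-luciferase reporter cells treated with compound for 16 hr at 37 C, 5% CO2.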

Assay [15] is described as follows: qHTS assay for cell viability of HEK293 cells (AID 743288). Also: % is scaled to controls: 0 for no effect and ±100 for the full control effect; nearly all actives have a fitted effect of over 50% in size. The conditions noted are these: ATP luminescence (CellTiter-Glo), 18 h; max response: stronger effect = lower value. The method, boiled down: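 Parental HEK293 cells, 2,000 per well, preincubated at least 5 h at 37 C, then exposed to compounds in DMSO for 18 h at 37 C. Viability by CellTiter-Glo ATP luminescence after 30 min at room temperature.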

Assay [16] is described as follows: qHTS assay for cell viability of the p53RE-bla HCT-116 cell line (AID 743292). Also: % is scaled to controls: 0 for no effect and ±100 for the full control effect; nearly all actives have a fitted effect of over 55% in size. The method, boiled down: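 In this qHTS counter-screen, metabolically competent p53RE-bla HCT-116 cells were counted via their ATP content. Compounds were applied for 16 h at 37 C and luciferase-coupled luminescence was measured.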
The nature of assay [17]: qHTS for Inhibitors of the Functional Ribonucleoprotein Complex (vRNP) of Lassa (LASV) Arenavirus: LASV Primary Screen - GLuc reporter signal (AID 1347082; calls by dose curve; tested in HEK293 reporter line; also: series mostly up to about 57 µM; % is scaled to controls: 0 for no effect and ±100 for the full control effect; nearly all actives have a fitted effect of over 60% in size).
Assay [18] in a line: qHTS for Inhibitors of the Functional Ribonucleoprotein Complex (vRNP) of Lassa (LASV) Arenavirus: Viability assay - alamar blue signal for LASV Primary Screen (AID 1347083; calls by dose curve; tested in HEK293 reporter line; also: series mostly up to about 57 µM; % is scaled to controls: 0 for no effect and ±100 for the full control effect; nearly all actives have a fitted effect of over 80% in size).
The nature of assay [19]: qHTS for Inhibitors of the Functional Ribonucleoprotein Complex (vRNP) of Lymphocytic Choriomeningitis Arenaviruses (LCMV): Viability assay - alamar blue signal for LCMV Primary Screen (AID 1347085; calls by dose curve; tested in HEK293 reporter line; also: series mostly up to about 57 µM; % is scaled to controls: 0 for no effect and ±100 for the full control effect; nearly all actives have a fitted effect of over 80% in size).
Assay [20] addresses Nucleoprotein (Lymphocytic choriomeningitis virus (strain Armstrong)) (UniProt P09992). Put plainly: qHTS for Inhibitors of the Functional Ribonucleoprotein Complex (vRNP) of Lymphocytic Choriomeningitis Arenaviruses (LCMV): LCMV Primary Screen - GLuc reporter signal (AID 1347086; calls by dose curve; also: series mostly up to about 57 µM; % is scaled to controls: 0 for no effect and ±100 for the full control effect; nearly all actives have a fitted effect of over 70% in size).
In assay [21] the target is Nuclear receptor subfamily 1 group I member 2 (Rattus norvegicus) (UniProt Q9R1A7). The experiment in a line: qHTS assay for small molecule activators of the rat pregnane X receptor (rPXR) signaling pathway (AID 651751; call rule not given here; also: 0% is about no effect). Particulars: rPXR reporter cells, luciferase (One-Glo), 24 h.
Nuclear receptor subfamily 1 group I member 2 (Rattus norvegicus), sequence (Q9R1A7 whole entry, looked up): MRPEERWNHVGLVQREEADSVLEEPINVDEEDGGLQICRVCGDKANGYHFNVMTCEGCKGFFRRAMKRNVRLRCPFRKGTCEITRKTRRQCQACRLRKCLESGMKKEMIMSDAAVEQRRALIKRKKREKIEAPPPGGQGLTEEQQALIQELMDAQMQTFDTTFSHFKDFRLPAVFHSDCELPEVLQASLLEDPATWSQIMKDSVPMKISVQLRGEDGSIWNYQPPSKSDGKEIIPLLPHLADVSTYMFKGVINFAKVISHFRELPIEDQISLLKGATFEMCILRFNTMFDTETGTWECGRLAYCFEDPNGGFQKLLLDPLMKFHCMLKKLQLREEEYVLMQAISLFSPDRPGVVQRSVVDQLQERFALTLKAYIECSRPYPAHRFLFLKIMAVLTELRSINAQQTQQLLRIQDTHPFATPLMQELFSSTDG
Assay [22] in a line: qHTS assay for small molecule activators of the human pregnane X receptor (PXR) signaling pathway (AID 720659; call rule not given here; also: 0% is about no effect).

Voltage-gated inwardly rectifying potassium channel KCNH2 (Homo sapiens), sequence (Q12809 whole entry, looked up): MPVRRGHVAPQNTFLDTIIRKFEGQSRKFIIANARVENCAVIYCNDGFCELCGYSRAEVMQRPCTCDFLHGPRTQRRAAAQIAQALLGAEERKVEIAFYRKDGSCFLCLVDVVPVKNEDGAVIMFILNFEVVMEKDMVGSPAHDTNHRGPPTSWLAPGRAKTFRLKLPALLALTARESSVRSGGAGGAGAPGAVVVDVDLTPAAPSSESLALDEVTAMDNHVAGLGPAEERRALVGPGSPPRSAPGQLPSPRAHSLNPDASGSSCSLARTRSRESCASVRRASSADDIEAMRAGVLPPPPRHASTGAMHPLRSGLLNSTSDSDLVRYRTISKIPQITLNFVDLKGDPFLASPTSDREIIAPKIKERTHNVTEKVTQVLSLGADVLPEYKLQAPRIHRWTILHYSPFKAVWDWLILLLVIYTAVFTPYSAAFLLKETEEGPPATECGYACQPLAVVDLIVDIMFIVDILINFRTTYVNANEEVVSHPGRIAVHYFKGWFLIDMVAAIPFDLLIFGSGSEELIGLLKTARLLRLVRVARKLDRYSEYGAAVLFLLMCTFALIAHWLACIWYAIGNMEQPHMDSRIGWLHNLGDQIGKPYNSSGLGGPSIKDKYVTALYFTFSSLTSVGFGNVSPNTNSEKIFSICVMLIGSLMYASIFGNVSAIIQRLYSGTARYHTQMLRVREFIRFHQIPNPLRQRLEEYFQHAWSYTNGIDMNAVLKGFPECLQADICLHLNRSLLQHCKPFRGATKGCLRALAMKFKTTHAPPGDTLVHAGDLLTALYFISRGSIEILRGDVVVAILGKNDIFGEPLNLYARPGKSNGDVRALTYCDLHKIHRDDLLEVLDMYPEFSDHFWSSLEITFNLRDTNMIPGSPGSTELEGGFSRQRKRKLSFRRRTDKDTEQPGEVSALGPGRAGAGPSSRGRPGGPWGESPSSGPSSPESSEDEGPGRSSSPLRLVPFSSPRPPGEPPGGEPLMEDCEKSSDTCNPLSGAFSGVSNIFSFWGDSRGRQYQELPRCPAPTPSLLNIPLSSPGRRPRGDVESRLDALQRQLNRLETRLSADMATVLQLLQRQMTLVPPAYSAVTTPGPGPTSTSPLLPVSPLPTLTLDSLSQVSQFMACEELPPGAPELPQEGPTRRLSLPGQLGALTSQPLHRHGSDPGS
Peroxisome proliferator-activated receptor alpha (Homo sapiens), sequence (Q07869 whole entry, looked up): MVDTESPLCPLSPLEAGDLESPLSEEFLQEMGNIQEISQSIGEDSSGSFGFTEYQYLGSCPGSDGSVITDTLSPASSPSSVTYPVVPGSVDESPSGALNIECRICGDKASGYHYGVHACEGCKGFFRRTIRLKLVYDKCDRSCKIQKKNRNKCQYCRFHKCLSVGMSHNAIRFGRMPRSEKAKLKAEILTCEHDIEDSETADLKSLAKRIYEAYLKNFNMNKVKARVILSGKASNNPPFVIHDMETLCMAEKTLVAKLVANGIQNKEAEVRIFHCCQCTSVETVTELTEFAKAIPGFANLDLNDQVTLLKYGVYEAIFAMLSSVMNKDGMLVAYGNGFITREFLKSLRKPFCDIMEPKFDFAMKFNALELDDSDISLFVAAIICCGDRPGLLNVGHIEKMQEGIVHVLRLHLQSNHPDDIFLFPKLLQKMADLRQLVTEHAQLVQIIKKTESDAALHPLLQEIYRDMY
Tumor necrosis factor (Homo sapiens), sequence (P01375 whole entry, looked up): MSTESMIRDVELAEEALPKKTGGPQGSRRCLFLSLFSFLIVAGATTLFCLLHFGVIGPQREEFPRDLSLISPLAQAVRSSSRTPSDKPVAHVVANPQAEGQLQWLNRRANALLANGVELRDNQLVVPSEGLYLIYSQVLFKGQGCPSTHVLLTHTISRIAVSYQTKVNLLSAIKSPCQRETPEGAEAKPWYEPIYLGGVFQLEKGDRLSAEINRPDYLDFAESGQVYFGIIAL
Nucleoprotein (Lymphocytic choriomeningitis virus (strain Armstrong)), sequence (P09992 whole entry, looked up): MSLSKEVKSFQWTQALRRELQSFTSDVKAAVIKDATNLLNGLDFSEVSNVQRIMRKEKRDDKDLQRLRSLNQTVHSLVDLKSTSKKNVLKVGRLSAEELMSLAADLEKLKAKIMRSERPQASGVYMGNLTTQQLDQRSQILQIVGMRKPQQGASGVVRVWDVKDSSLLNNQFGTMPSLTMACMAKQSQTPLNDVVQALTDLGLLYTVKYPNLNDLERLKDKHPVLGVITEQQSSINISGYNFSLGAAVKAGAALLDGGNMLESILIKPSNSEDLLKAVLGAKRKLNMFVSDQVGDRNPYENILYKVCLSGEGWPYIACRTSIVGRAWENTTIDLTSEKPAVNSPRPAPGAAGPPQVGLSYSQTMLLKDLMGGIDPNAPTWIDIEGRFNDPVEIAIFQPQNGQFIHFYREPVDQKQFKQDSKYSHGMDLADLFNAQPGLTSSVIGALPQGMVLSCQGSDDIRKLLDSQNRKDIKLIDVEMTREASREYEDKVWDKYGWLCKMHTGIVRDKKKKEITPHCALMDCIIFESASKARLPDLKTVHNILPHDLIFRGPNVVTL

For the molecule `CC(=O)/C=C/c1ccccc1`, the outcome in assay [1], in [9], in [14], in assay [16] and in [22] was inactive. Also, the max response in assay [2] is -5.45%; in [3] it was 11.5% (inactive); in assay [12], -5.69% (inactive); in [15], -4.92% (inactive); in [21], -0.846% (inactive). Besides, the Potency entry in assay [4], in [5], in assay [7], in [8], in assay [10] and in [13] was “inactive” each time. The Potency result in [17], in assay [18], in assay [19] and in assay [20] was “inactive” throughout. Besides, the activation in assay [6] is -1.47% (inactive); in assay [11] it was -0.449% (inactive).
